The supplement of paper PMC12636033
± gives the standard deviation of the averaged measurements. Over roughly 33,000 sequences, “E-score (rank enrichment, -0.5 to 0.5)” has its median near -0.0075; the highest 2% begin near 0.23. For the sample, the highest values were picked, then their nearest neighbours and some sequences at random.

These sequences were tested on WT Max(13-93) synthetic (M65Nle) (assay: PBM 8-mer E-score (E-score (rank enrichment, -0.5 to 0.5)); higher = stronger preferential binding).
Protocol: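 Protein binding microarray (universal PBM chip covering all 10-mers in fixed probe flanks) with chemically synthesized human Max(13-93) bHLH-LZ analogs (not full-length Max) bearing noncanonical residues (hArg, Tha, Aib, Nle at 65) and aromatic Cys staples. Read-out per 8-mer (and its reverse complement): E-score (rank-based enrichment, -0.5 to 0.5) and Z-score of median probe intensity.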

Compared with CGACGTGC, CAACGTGA is higher in “PBM 8-mer E-score” value: -0.0266 ± 0.031 for the first, 0.259 ± 0.05 for the second.

Going from GCACGTTA to CCACGTTA, the “PBM 8-mer E-score” value rises from 0.194 ± 0.078 to 0.3 ± 0.019.

Going from TAACGTGA to CCACGTGG, the “PBM 8-mer E-score” value rises from 0.125 ± 0.039 to 0.4957 ± 0.00063.

Going from CAACGTGG to CCACGTCC, the “PBM 8-mer E-score” value falls from 0.172 ± 0.03 to -0.0561 ± 0.11.

Going from AAACGTGA to CATTCCGG, the “PBM 8-mer E-score” value falls from 0.146 ± 0.13 to -0.206 ± 0.049.

ATTTCAAG and ACACTAGG are within error of each other in “PBM 8-mer E-score” value: 0.112 ± 0.2 for the first, -0.0884 ± 0.012 for the second.

ATCTTTTG and CTTATGAA are within error of each other in “PBM 8-mer E-score” value: 0.00161 ± 0.044 for the first, 0.0318 ± 0.11 for the second.

CTTACTCA and CTACGTGA are within error of each other in “PBM 8-mer E-score” value: 0.0397 ± 0.06 for the first, -0.0378 ± 0.094 for the second.

First: CGACGTGA
Second: CCACGTGA
The “PBM 8-mer E-score” value of the first is lower: 0.0688 ± 0.0071 for the first, 0.4829 ± 0.002 for the second.

AGAGCACA and ATTGCTTA are within error of each other in “PBM 8-mer E-score” value: -0.0234 ± 0.086 for the first, 0.0363 ± 0.041 for the second.

Compared with CGTACACC, AGTACACG is higher in “PBM 8-mer E-score” value: 0.0276 ± 0.012 for the first, 0.233 ± 0.032 for the second.

First: ACTACACA
Second: TGTACACA
The “PBM 8-mer E-score” value of the first is higher: 0.306 ± 0.067 for the first, 0.159 ± 0.071 for the second.

CGTACACA and ACTACACG are within error of each other in “PBM 8-mer E-score” value: 0.15 ± 0.012 for the first, 0.139 ± 0.041 for the second.

Going from CCTACACG to AGTACACA, the “PBM 8-mer E-score” value rises from -0.0643 ± 0.072 to 0.163 ± 0.09.

Compared with CGTACACG, CTTCGCTC is lower in “PBM 8-mer E-score” value: 0.257 ± 0.018 for the first, -0.143 ± 0.067 for the second.

Compared with TAAGGAGA, CAGAACCA is lower in “PBM 8-mer E-score” value: 0.0617 ± 0.054 for the first, -0.0491 ± 0.0095 for the second.

Compared with AGTTGCTC, AGCACATG is higher in “PBM 8-mer E-score” value: -0.143 ± 0.047 for the first, 0.343 ± 0.004 for the second.

Going from ATCACATC to ACCACATG, the “PBM 8-mer E-score” value rises from 0.065 ± 0.073 to 0.404 ± 0.012.

ACCACATC and AGCACATC are within error of each other in “PBM 8-mer E-score” value: 0.0678 ± 0.067 for the first, 0.0162 ± 0.041 for the second.

ATCACATA and ACCACATA are within error of each other in “PBM 8-mer E-score” value: 0.175 ± 0.13 for the first, 0.00899 ± 0.073 for the second.

Compared with AGCACATA, ATCACATG is higher in “PBM 8-mer E-score” value: 0.0511 ± 0.0046 for the first, 0.37 ± 0.017 for the second.

Going from GCTCTGAC to CCTACTGA, the “PBM 8-mer E-score” value rises from -0.2596 ± 0.00028 to 0.0748 ± 0.039.

Compared with CCCTATCA, CCTCACAC is lower in “PBM 8-mer E-score” value: 0.0698 ± 0.034 for the first, -0.0382 ± 0.027 for the second.

Compared with TGAGCTCA, CGTGCACA is higher in “PBM 8-mer E-score” value: -0.206 ± 0.065 for the first, 0.176 ± 0.0077 for the second.

Compared with CATGCACG, CATGCACA is higher in “PBM 8-mer E-score” value: 0.186 ± 0.11 for the first, 0.353 ± 0.0061 for the second.

Compared with AATGCACA, GATGCACA is lower in “PBM 8-mer E-score” value: 0.128 ± 0.055 for the first, -0.00554 ± 0.026 for the second.

Compared with AATGCACT, AATGCACG is higher in “PBM 8-mer E-score” value: 0.143 ± 0.027 for the first, 0.245 ± 0.045 for the second.

Going from CGTGCACG to TGTGCACA, the “PBM 8-mer E-score” value falls from 0.293 ± 0.049 to 0.132 ± 0.071.

First: CCTACTGC
Second: AATAGAGT
The “PBM 8-mer E-score” value of the first is lower: -0.0303 ± 0.015 for the first, 0.0159 ± 0.021 for the second.

AAGGCTCT and GGTCGGAA are within error of each other in “PBM 8-mer E-score” value: -0.0744 ± 0.037 for the first, -0.0727 ± 0.14 for the second.

First: AGTCTGTG
Second: ACAGTGTG
The “PBM 8-mer E-score” value of the first is lower: -0.264 ± 0.097 for the first, 0.116 ± 0.011 for the second.

GGACATTA and GTGCACAA are within error of each other in “PBM 8-mer E-score” value: 0.0724 ± 0.14 for the first, -0.0677 ± 0.047 for the second.

Going from GATACAGC to CAGTATTC, the “PBM 8-mer E-score” value rises from 0.0628 ± 0.015 to 0.0983 ± 0.017.

First: CACATGCA
Second: GACATGCC
The “PBM 8-mer E-score” value of the first is higher: 0.305 ± 0.031 for the first, 0.167 ± 0.019 for the second.

Compared with CACATGCC, AACATGCG is lower in “PBM 8-mer E-score” value: 0.258 ± 0.024 for the first, 0.221 ± 0.0062 for the second.

Compared with CACATGCG, AACATGCC is lower in “PBM 8-mer E-score” value: 0.29 ± 0.047 for the first, 0.093 ± 0.12 for the second.

CCCATGCG and CATATGCC are within error of each other in “PBM 8-mer E-score” value: 0.187 ± 0.058 for the first, 0.118 ± 0.036 for the second.

TACATGCA and CATATGCG are within error of each other in “PBM 8-mer E-score” value: 0.196 ± 0.084 for the first, 0.252 ± 0.015 for the second.

GACATGCA and AATATGCG are within error of each other in “PBM 8-mer E-score” value: 0.144 ± 0.07 for the first, 0.0644 ± 0.011 for the second.

Going from CTGCATAA to CCAATGTA, the “PBM 8-mer E-score” value falls from 0.0963 ± 0.024 to -0.0337 ± 0.034.

Going from GTTGTTTA to CTACACTC, the “PBM 8-mer E-score” value falls from 0.212 ± 0.071 to -0.0808 ± 0.031.

ACTGAGAC and CCCACGGC are within error of each other in “PBM 8-mer E-score” value: -0.109 ± 0.043 for the first, -0.024 ± 0.17 for the second.

CAGATTGG and CACATCCG are within error of each other in “PBM 8-mer E-score” value: -0.114 ± 0.072 for the first, -0.176 ± 0.045 for the second.

Going from CTAAGGAG to GAAATACA, the “PBM 8-mer E-score” value rises from -0.143 ± 0.011 to -0.0415 ± 0.044.

TAAATATA and TAAATACA are within error of each other in “PBM 8-mer E-score” value: 0.253 ± 0.0074 for the first, 0.248 ± 0.0097 for the second.

AAAATACA and AAAATATC are within error of each other in “PBM 8-mer E-score” value: 0.0792 ± 0.0013 for the first, 0.098 ± 0.12 for the second.

GAAATATA and AAAATATA are within error of each other in “PBM 8-mer E-score” value: 0.219 ± 0.035 for the first, 0.254 ± 0.032 for the second.

Compared with CAAATATA, AAAATATG is higher in “PBM 8-mer E-score” value: 0.137 ± 0.06 for the first, 0.21 ± 0.0022 for the second.

Going from AGGGCGTA to GAATTCTA, the “PBM 8-mer E-score” value falls from 0.122 ± 0.028 to -0.07 ± 0.14.

Compared with CAGGCCCC, GTATGCAC is higher in “PBM 8-mer E-score” value: -0.0835 ± 0.04 for the first, 0.1415 ± 0.00096 for the second.

Going from CCATGCAC to TCATGCAA, the “PBM 8-mer E-score” value rises from 0.0862 ± 0.038 to 0.174 ± 0.02.

Compared with ACATGCGT, CCATGCAA is lower in “PBM 8-mer E-score” value: 0.313 ± 0.081 for the first, 0.127 ± 0.083 for the second.

Compared with AAATGCGT, GCATGCAC is higher in “PBM 8-mer E-score” value: 0.0113 ± 0.099 for the first, 0.277 ± 0.0097 for the second.

First: ACATGCAG
Second: ACATGCAC
The “PBM 8-mer E-score” value of the first is lower: 0.126 ± 0.044 for the first, 0.244 ± 0.065 for the second.

Compared with GCATGCAA, ACATGCGG is lower in “PBM 8-mer E-score” value: 0.257 ± 0.029 for the first, 0.14 ± 0.056 for the second.

For ACATGCAA, the “PBM 8-mer E-score” value was 0.185 ± 0.073.
